According to PubChem BioAssay (EPA / NIEHS):
Active and inactive are the calls of the source. Rule for the calls: active = hit-call score of the fitted dose curve at least 0.9, where 1 is the maximum; inactive = score below 0.9.

Key:
[1] = read-out: TIMP metallopeptidase inhibitor 2 (TIMP2), TIMP2 (gene 7077); assay: BSK_KF3CT_TIMP2: BioMAP Diversity Plus: KF3CT Assay for TIMP metallopeptidase inhibitor 2 (TIMP2) Biomarker Activity (AID 2283071); conditions: primary human keratinocytes with fibroblasts; actives raise or lower the signal
Procedure, shortened: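 Keratinocyte–fibroblast co-culture, 24 h exposure; TIMP-2 ELISA, DMSO-normalised bidirectional fit. Parallel SRB (0.1%, TCA-fixed, 560 nm) total-protein staining gauges cytotoxicity.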

[2] = read-out: Transforming growth factor beta 1 (TGFb1), TGFB1 (gene 7040); assay: BSK_KF3CT_TGFb1: BioMAP Diversity Plus: KF3CT Assay for Transforming growth factor beta 1 (TGFb1) Biomarker Activity (AID 2283072); conditions: primary human keratinocytes with fibroblasts; actives raise or lower the signal
Procedure, shortened: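 Signal changes in either direction, relative to DMSO, define activity here. TGF-b1 is read by ELISA from a human keratinocyte-fibroblast co-culture 24 h post-dose.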

[3] = read-out: C-C motif chemokine 2 (Homo sapiens) (UniProt P13500); assay: BSK_KF3CT_MCP1: BioMAP Diversity Plus: KF3CT Assay for Monocyte Chemoattractant Protein 1 (MCP1/CCL2) Biomarker Activity (AID 2283073); conditions: primary human keratinocytes with fibroblasts; actives raise or lower the signal
Procedure, shortened: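 Human keratinocyte plus foreskin fibroblast primary co-culture exposed to chemical for 24 h. MCP-1 levels measured by ELISA. Bidirectional curve fitting relative to DMSO negative control as baseline.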

[4] = read-out: Matrix Metallopeptidase 9 (MMP9), MMP9 (gene 4318); assay: BSK_KF3CT_MMP9: BioMAP Diversity Plus: KF3CT Assay for Matrix Metallopeptidase 9 (MMP9) Biomarker Activity (AID 2283074); conditions: primary human keratinocytes with fibroblasts; actives raise or lower the signal;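 for AC50: MMP9 protein level quantified by ELISA in the co-culture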
Procedure, shortened: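 Human keratinocyte and foreskin fibroblast co-culture exposed to chemicals for 24 h; MMP9 biomarker measured by ELISA, bidirectional fitting relative to DMSO; cytotoxicity tracked by SRB total protein staining in parallel cultures.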

[5] = read-out: urokinase plasminogen activator (uPA), PLAU (gene 5328); assay: BSK_KF3CT_uPA: BioMAP Diversity Plus: KF3CT Assay for urokinase plasminogen activator (uPA) Biomarker Activity (AID 2283075); conditions: primary human keratinocytes with fibroblasts; actives raise or lower the signal
Procedure, shortened: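 Primary human keratinocyte/foreskin fibroblast co-culture exposed to chemical; uPA measured by ELISA at 24 h. Bidirectional fit versus DMSO, with parallel SRB total-protein staining for cytotoxicity.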

CD40, CD40 (gene 958) [6] = assay: BSK_LPS_CD40: BioMAP Diversity Plus: LPS Assay for CD40 Biomarker Activity (AID 2283076); conditions: primary human HUVEC with PBMC; actives raise or lower the signal
Procedure, shortened: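 Primary human umbilical vein endothelial cells co-cultured with peripheral blood mononuclear cells, LPS-stimulated, were dosed with chemical and read 24 h later. CD40 levels were measured by ELISA and fitted bidirectionally against DMSO as negative control and baseline.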

[7] = read-out: E-selectin (Homo sapiens) (UniProt P16581); assay: BSK_LPS_Eselectin: BioMAP Diversity Plus: LPS Assay for Eselectin Biomarker Activity (AID 2283077); conditions: primary human HUVEC with PBMC; actives raise or lower the signal
Procedure, shortened: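 Human umbilical vein endothelial cells co-cultured with peripheral blood mononuclear cells under LPS stimulation; E-selectin measured by ELISA 24 h after chemical dosing. Activity fitted bidirectionally against DMSO as negative control and baseline.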

[8] = read-out: Interleukin-8 (IL8), CXCL8 (gene 3576); assay: BSK_LPS_IL8: BioMAP Diversity Plus: LPS Assay for Interleukin-8 (IL8) Biomarker Activity (AID 2283078); conditions: primary human HUVEC with PBMC; actives raise or lower the signal
Procedure, shortened: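 Human umbilical vein endothelial cells co-cultured with PBMC were stimulated with LPS; IL-8 levels were measured by ELISA 24 h after chemical dosing. Activity was fitted bidirectionally against DMSO as negative control and baseline.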

[9] = BSK_LPS_SRB: Viability Assessment in the BioMAP Diversity Plus: LPS Assay (AID 2283079); conditions: primary human HUVEC with PBMC;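 note: total protein by sulforhodamine B absorbance as a cytotoxicity measure; measured one day after compound addition; fitted in both directions against DMSO so loss or gain of signal counts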
Procedure, shortened: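 Human umbilical vein endothelial cells co-cultured with PBMC (LPS system) were dosed for 24 h. Total protein was stained with 0.1% sulforhodamine B after 10% TCA fixation, read at 560 nm, and fitted bidirectionally against DMSO baseline.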

[10] = read-out: Monocyte Chemoattractant Protein-1 (MCP1), CCL2 (gene 6347); assay: BSK_LPS_MCP1: BioMAP Diversity Plus: LPS Assay for Monocyte Chemoattractant Protein-1 (MCP1) Biomarker Activity (AID 2283081); conditions: primary human HUVEC with PBMC; actives raise or lower the signal;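 for AC50: secreted MCP-1 protein quantified by ELISA in culture supernatant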
Procedure, shortened: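 HUVEC plus PBMC co-culture (human primary cells, LPS system) exposed to test chemical for 24 h; MCP-1 measured by ELISA. Bidirectional curve fitting against DMSO baseline; parallel SRB total-protein staining flags overt cytotoxicity.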

[11] = BSK_LPS_PGE2: BioMAP Diversity Plus: LPS Assay for Prostaglandin E2 (PGE2) Biomarker Activity (AID 2283082); conditions: primary human HUVEC with PBMC; actives raise or lower the signal
Procedure, shortened: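 Endpoint derived from bidirectional curve fitting versus DMSO of ELISA-measured PGE2 in LPS-stimulated human primary vascular co-culture (HUVEC with PBMC) harvested at 24 h.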

[12] = read-out: Macrophage colony-stimulating factor (MCSF), CSF1 (gene 1435); assay: BSK_LPS_MCSF: BioMAP Diversity Plus: LPS Assay for Macrophage colony-stimulating factor (MCSF) Biomarker Activity (AID 2283083); conditions: primary human HUVEC with PBMC; actives raise or lower the signal
Procedure, shortened: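 Human umbilical vein endothelial cells co-cultured with peripheral blood mononuclear cells were exposed to compound for 24 h. M-CSF levels were measured by ELISA, and bidirectional curve fitting used DMSO as the negative control and baseline.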

[13] = read-out: Tumor necrosis factor (Homo sapiens) (UniProt P01375); assay: BSK_LPS_TNFa: BioMAP Diversity Plus: LPS Assay for Tumour Necrosis Factor alpha (TNFa) Biomarker Activity (AID 2283085); conditions: primary human HUVEC with PBMC; actives raise or lower the signal
Procedure, shortened: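 Primary human vascular co-culture of HUVEC and PBMC; TNFa ELISA 24 h after treatment, analysed as increase or decrease relative to DMSO control.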

[14] = read-out: Vascular cell adhesion molecule 1 (VCAM1), VCAM1 (gene 7412); assay: BSK_LPS_VCAM1: BioMAP Diversity Plus: LPS Assay for Vascular cell adhesion molecule 1 (VCAM1) Biomarker Activity (AID 2283086); conditions: primary human HUVEC with PBMC; actives raise or lower the signal
Procedure, shortened: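 Primary human vascular co-culture (umbilical vein endothelium plus PBMC) stimulated with LPS received chemical; 24 h later VCAM-1 was read by ELISA. Overt cytotoxicity was assessed by sulforhodamine B staining of parallel cultures at the same time point.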

CD38, CD38 (gene 952) = assay: BSK_SAg_CD38: BioMAP Diversity Plus: SAg Assay for CD38 Biomarker Activity (AID 2283087); conditions: primary human HUVEC with PBMC; actives raise or lower the signal
Procedure, shortened: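 Fluorescence ELISA of cell-surface CD38 served as the read-out, with either increase or decrease fitted against DMSO controls. Cells were a human umbilical vein endothelium plus PBMC co-culture under SEB/TSST-1 stimulation, measured 24 h after dosing.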

CD40, CD40 (gene 958) [15] = assay: BSK_SAg_CD40: BioMAP Diversity Plus: SAg Assay for CD40 Biomarker Activity (AID 2283088); conditions: primary human HUVEC with PBMC; actives raise or lower the signal
Procedure, shortened: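 Human umbilical vein endothelial cells co-cultured with PBMC; CD40 levels measured by ELISA with fluorescence read-out 24 h after chemical dosing. Gain or loss of signal fitted bidirectionally against DMSO baseline.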

CD69, CD69 (gene 969) = assay: BSK_SAg_CD69: BioMAP Diversity Plus: SAg Assay for CD69 Biomarker Activity (AID 2283089); conditions: primary human HUVEC with PBMC; actives raise or lower the signal;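 for AC50: cell surface CD69 protein quantified by ELISA with fluorescence detection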
Procedure, shortened: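 HUVEC co-cultured with PBMC were dosed with chemical, and CD69 was measured by ELISA with fluorescence read-out 24 h later. Bidirectional curve fitting used DMSO as negative control and activity baseline.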

[16] = read-out: Monocyte Chemoattractant Protein-1 (MCP1), CCL2 (gene 6347); assay: BSK_SAg_MCP1: BioMAP Diversity Plus: SAg Assay for Monocyte Chemoattractant Protein-1 (MCP1) Biomarker Activity (AID 2283090); conditions: primary human HUVEC with PBMC; actives raise or lower the signal
Procedure, shortened: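 MCP-1 levels in the endothelial–PBMC SAg co-culture were quantified by ELISA at 24 h post-dosing; both increases and decreases versus DMSO scored. Cytotoxicity monitored by SRB total protein in parallel cultures.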

[17] = read-out: Interleukin-1 alpha (IL1a), IL1A (gene 3552); assay: BSK_LPS_IL1a: BioMAP Diversity Plus: LPS Assay for Interleukin-1 alpha (IL1a) Biomarker Activity (AID 2283080); conditions: primary human HUVEC with PBMC; actives raise or lower the signal
Procedure, shortened: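 Human umbilical vein endothelial cells co-cultured with peripheral blood mononuclear cells were LPS-stimulated and exposed to test chemicals for 24 h. IL-1 alpha was quantified by ELISA, with bidirectional curve fitting against DMSO as the negative control and baseline.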

[18] = read-out: Tissue Factor, F3 (gene 2152); assay: BSK_LPS_TissueFactor: BioMAP Diversity Plus: LPS Assay for Tissue Factor Biomarker Activity (AID 2283084); conditions: primary human HUVEC with PBMC; actives raise or lower the signal
Procedure, shortened: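 Human umbilical vein endothelial cells co-cultured with peripheral blood mononuclear cells were dosed and stimulated with LPS. Cell-surface CD142 was quantified by ELISA at 24 h. Activity was fitted bidirectionally against DMSO baseline.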

Chain of Tumor necrosis factor (Homo sapiens) (P01375 whole entry, looked up): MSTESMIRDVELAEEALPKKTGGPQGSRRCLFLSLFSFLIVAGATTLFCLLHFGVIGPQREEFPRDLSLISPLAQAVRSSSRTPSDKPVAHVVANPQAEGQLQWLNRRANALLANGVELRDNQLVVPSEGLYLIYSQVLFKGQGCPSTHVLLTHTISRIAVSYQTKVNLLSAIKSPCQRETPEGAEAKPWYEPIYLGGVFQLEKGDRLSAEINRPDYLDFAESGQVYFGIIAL
Chain of E-selectin (Homo sapiens) (P16581 whole entry, looked up): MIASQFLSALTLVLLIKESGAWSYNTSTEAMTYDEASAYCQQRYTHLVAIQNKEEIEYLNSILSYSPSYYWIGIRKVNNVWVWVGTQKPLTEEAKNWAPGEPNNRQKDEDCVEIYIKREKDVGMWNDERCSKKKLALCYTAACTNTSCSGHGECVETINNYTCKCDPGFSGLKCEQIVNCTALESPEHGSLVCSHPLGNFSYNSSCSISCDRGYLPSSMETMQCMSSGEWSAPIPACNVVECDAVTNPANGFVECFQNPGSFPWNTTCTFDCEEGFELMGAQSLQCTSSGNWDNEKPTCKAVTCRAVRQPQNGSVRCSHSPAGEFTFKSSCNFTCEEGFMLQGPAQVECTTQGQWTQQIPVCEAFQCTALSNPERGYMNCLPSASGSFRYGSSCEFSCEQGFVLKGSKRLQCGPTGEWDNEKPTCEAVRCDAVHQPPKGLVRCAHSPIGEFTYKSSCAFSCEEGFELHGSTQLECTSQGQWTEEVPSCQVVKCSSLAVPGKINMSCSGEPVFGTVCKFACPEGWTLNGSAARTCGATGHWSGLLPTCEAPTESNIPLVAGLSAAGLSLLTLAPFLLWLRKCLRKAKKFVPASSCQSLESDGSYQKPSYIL

For CCCCCCCCCCCO, the outcome [1] was “inactive”, the outcome [2] was “inactive” and the outcome [3] was “inactive”. The outcome [4] was “inactive”, the outcome [5] was “inactive” and the outcome (CD40, CD40 (gene 958) [6]) was “inactive”. For the same compound, the outcome [7] was “inactive”, the outcome [8] was “inactive” and the outcome [9] was “inactive”. The outcome [10] was “inactive”, the outcome [11] was “inactive” and the outcome [12] was “inactive”. For the same compound, the outcome [13] was “inactive”, the outcome [14] was “inactive” and the outcome (CD38, CD38 (gene 952)) was “inactive”. For the same compound, the outcome (CD40, CD40 (gene 958) [15]) was “inactive”, the outcome (CD69, CD69 (gene 969)) was “inactive” and the outcome [16] was “inactive”.

In the case of CCCCOC(=O)CC(CC(=O)OCCCC)(OC(C)=O)C(=O)OCCCC, the outcome [1] is reported as “inactive”, the outcome [2] is reported as “inactive” and the outcome [3] is reported as “inactive”. For the same compound, the outcome [4] was “inactive”, the outcome [5] was “inactive” and the outcome (CD40, CD40 (gene 958) [6]) was “inactive”. The outcome [7] was “inactive”, the outcome [8] was “inactive” and the outcome [9] was “inactive”. For the same compound, the outcome [17] was “inactive”, the outcome [10] was “inactive” and the outcome [11] was “inactive”. For the same compound, the outcome [12] was “inactive”, the outcome [18] was “inactive” and the outcome [13] was “inactive”. For the same compound, the outcome [14] was “inactive”, the outcome (CD38, CD38 (gene 952)) was “inactive” and the outcome (CD40, CD40 (gene 958) [15]) was “inactive”. For the same compound, the outcome (CD69, CD69 (gene 969)) was “inactive” and the outcome [16] was “inactive”.

With CCN(Cc1cccnc1)C(=O)c1cccc(Cl)c1[C@]1(C)C(=O)N(Cc2ccc(OC)cc2OC)c2ccc(Cl)cc21 the outcome [1] was “inactive”, the outcome [2] was “inactive” and the outcome [3] was “inactive”. For the same compound, the AC50 [4] was 4.21 µM (active), the outcome [5] was “inactive” and the AC50 (CD40, CD40 (gene 958) [6]) was 5.26 µM (active). The AC50 [7] was 10.8 µM (active), the AC50 [8] was 5.54 µM (active) and the AC50 [9] was 6.69 µM (active). The AC50 [10] was 8.28 µM (active), the outcome [11] was “inactive” and the AC50 [12] was 6.54 µM (active). The AC50 [18] was 12.5 µM (active), the outcome [13] was “inactive” and the AC50 [14] was 5.26 µM (active). For the same compound, the AC50 (CD38, CD38 (gene 952)) was 8.35 µM (active), the AC50 (CD40, CD40 (gene 958) [15]) was 5.55 µM (active) and the AC50 (CD69, CD69 (gene 969)) was 7.2 µM (active).
